Compound activity deposited in PubChem BioAssay by several laboratories.
MITF TRPM1 inh = reduces MITF-dependent TRPM1 promoter luciferase signal; SK-MEL-5 TRPM1 promoter luciferase, 24 h; inhibition, % at 12.5 µM; 0.83% of 330,000 active;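 active = mean inhibition across replicates of 60% or more, whatever share of single replicates reaches that level; inconclusive = some that reach 60%, reason not given; inactive = mean inhibition across replicates below 60%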
EWS-Fli inh = EWS/Fli transcriptional activity inhibition. A673 NR0B1-luciferase reporter, viability-normalised. inhibition, % at 12.6 µM. 0.67% of 350,000 active. AID 651661;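 active = mean inhibition of at least 50% after viability correction, with every replicate also passing that limit; inconclusive = mean reaches 50% but only one of two replicates passes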;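 note: firefly luciferase signal divided by Alamar Blue viability fluorescence both relative to DMSO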
ABHD5-PLIN5 inh = blocks binding of human ABHD5 to perilipin-5 | Split G. princeps luciferase complementation, luminescence, 4 h | 0.78% of 360,000 active | inhibition, % at 4 µM | AID 602281 | Q00G26+Q8WTS1;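 active = inhibition above the mean inhibition across every tested compound plus 3 SD, cut at about 22% in these data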;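 note: 0% = DMSO only wells and the 100% control is not disclosed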
Target sequence (Q00G26 whole entry, looked up): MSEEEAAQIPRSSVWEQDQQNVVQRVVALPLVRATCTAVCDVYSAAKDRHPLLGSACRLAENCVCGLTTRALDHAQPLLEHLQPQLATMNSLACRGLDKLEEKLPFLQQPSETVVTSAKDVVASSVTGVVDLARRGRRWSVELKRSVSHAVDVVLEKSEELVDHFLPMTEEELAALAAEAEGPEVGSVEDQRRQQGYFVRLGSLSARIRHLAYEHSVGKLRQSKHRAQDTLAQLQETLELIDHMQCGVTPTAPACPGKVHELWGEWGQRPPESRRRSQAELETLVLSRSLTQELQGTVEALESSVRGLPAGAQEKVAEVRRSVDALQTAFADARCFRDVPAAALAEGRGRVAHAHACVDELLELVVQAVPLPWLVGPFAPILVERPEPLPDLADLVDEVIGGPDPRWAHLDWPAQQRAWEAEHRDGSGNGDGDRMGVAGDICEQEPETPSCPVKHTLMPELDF
Target sequence (Q8WTS1 whole entry, looked up): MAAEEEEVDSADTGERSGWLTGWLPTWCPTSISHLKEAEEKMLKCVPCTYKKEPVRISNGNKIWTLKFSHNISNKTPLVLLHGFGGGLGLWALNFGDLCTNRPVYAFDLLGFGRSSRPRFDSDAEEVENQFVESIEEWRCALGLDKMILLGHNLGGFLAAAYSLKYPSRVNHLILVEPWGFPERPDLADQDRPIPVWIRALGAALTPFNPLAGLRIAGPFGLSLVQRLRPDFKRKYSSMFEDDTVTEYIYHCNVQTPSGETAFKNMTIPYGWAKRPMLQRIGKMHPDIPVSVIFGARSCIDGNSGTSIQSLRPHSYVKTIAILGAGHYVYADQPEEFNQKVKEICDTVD
PAX8 reporter = lowers PAX8-driven luciferase in RMG-I cells; RMG-I TPO-luciferase reporter, SteadyGlo, 24 h; inhibition, % at 12.6 µM; 1.2% of 360,000 active; AID 652154;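 active = mean replicate inhibition at least 60% with every replicate also reaching 60%; inconclusive = only one of the two criteria is met; inactive = mean below 60% and not all replicates reaching 60%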;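 note: luciferase light reporting Pax8 driven TPO promoter activity; plate controls were median of neutral control wells for no effect and mitoxantrone controls for full effect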
Shn3 inh set2 = Schnurri-3 reporter inhibition in Clone20 osteoblasts; inhibition, % at 12.5 µM; Clone20 osteoblast Shn3 3'UTR firefly luciferase, 24 h; 0.52% of 360,000 active; AID 588674;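 active = mean inhibition of at least 75% with every replicate also reaching 75%; inconclusive = mean inhibition at least 75% but some replicate below; inactive = mean inhibition below 75%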;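 note: 0% = median of neutral control wells and 100% = pilot-screen positive control compound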
Peg3 prom inh = reduces Peg3 promoter-driven luciferase expression in HeLa | HeLa PEG-Prom luciferase reporter, luminescence, overnight | inhibition, % at 20 µM | 1.7% of 360,000 active | AID 588405;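 active = inhibition of at least 50% at 20 µM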
Numbers without * were called inactive; ? = inconclusive; . = not tested or not shown. Hits are enriched below; roughly 3% of the tested compounds scored in any of these assays.

SMILES | MITF TRPM1 inh | EWS-Fli inh | ABHD5-PLIN5 inh | PAX8 reporter | Shn3 inh set2 | Peg3 prom inh
CO[C@@H]1CN(C)C(=O)c2ccc(NS(=O)(=O)c3cn(C)cn3)cc2OC[C@H](C)N(C)C[C@@H]1C | . | 2 | . | 1 | . | .
C[C@@H]1CN([C@H](C)CO)C(=O)c2cc(NC(=O)c3ccncc3)ccc2O[C@H]1CN(C)Cc1ccccc1 | . | -6 | . | -4 | . | .
CCCN(C)C[C@H]1OCCCC[C@@H](C)Oc2ccc(N(C)C)cc2C(=O)N([C@@H](C)CO)C[C@H]1C | . | 0 | . | 19 | . | .
CNc1cncc(-c2ccc(O)cc2)n1 | . | -18 | -3 | -15 | 5 | -49
O=C(c1cc([N+](=O)[O-])ccc1Cl)N1CCN(c2ccc([N+](=O)[O-])cc2)CC1 | -3 | 12 | 3 | 70* | -2 | 17
Cc1noc(C)c1S(=O)(=O)N(C)C[C@@H]1OCCCC[C@H](C)Oc2ccc(NS(=O)(=O)c3cccs3)cc2C(=O)N([C@H](C)CO)C[C@@H]1C | . | 7 | . | 24 | . | .
C[C@H](CO)N1C[C@H](C)[C@@H](CN(C)C(=O)Nc2ccc(C(F)(F)F)cc2)OCCCC[C@H](C)Oc2ccc(NC(=O)Nc3ccccc3)cc2C1=O | . | -10 | . | 15 | . | .
CCS(=O)(=O)Nc1ccc2c(c1)C(=O)N(C)[C@H]1CC[C@H](CC(=O)N[C@@H]3CCN(Cc4ccccc4)C3)O[C@@H]1CO2 | . | 2 | . | -12 | . | .
Cc1noc(C)c1NC(=O)N(C)C[C@@H]1Oc2c(NS(C)(=O)=O)cccc2C(=O)N([C@H](C)CO)C[C@@H]1C | . | 1 | . | . | . | .
CC(=O)N(Cc1ccc(F)cc1)c1cccc(C)c1C | 0 | 11 | 6 | 16 | 9 | 10
Cc1ccc(S(=O)(=O)Nc2ccc3c(c2)CC(=O)N([C@@H](C)CO)C[C@H](C)[C@@H](CN(C)C(=O)Nc2ccc(C(F)(F)F)cc2)O3)cc1 | . | 9 | . | 88* | . | .
CCC1(O)CC2CN(CCc3c([nH]c4ccccc34)C(C(=O)OC)(c3cc4c(cc3OC)N(C=O)C3C(O)(C(=O)OC)C(OC(C)=O)C5(CC)C=CCN6CCC43C65)C2)C1 (stereo not given) | 52 | 44 | -3 | 83* | -6 | -22
CC=Cc1ccc2n(c1=O)C[C@H]1[C@H](CO)[C@@H](C(=O)NCC3CC3)N(C(=O)CC3CC3)[C@@H]21 (mixture of isomers) | . | -1 | . | 5 | . | .
O=C(Nc1ccc(Cl)cc1)N[C@@H]1CC[C@H](CCn2cc(C3(O)CCCC3)nn2)O[C@H]1CO | . | 0 | . | 8 | . | .
COc1ccc(S(=O)(=O)Nc2ccc3c(c2)C(=O)N([C@H](C)CO)C[C@@H](C)[C@@H](CN(C)Cc2ccc(C(F)(F)F)cc2)OCCCC[C@@H](C)O3)cc1 | . | 18 | . | 110* | . | .
COc1ccc(NC(=O)c2oc3ccccc3c2CSC)cc1S(=O)(=O)N1CCOCC1 | 7 | -1 | 2 | . | 60 | 7
CCCNC(=O)N1[C@H](CO)[C@H](c2ccc(C3=CCCC3)cc2)[C@H]1CNC(=O)CC | . | 3 | . | 3 | . | .
O=C1CC(c2ccccc2)CC(=O)C1Sc1ccc(Cl)cc1 (stereo not given) | 4 | . | -1 | 5 | -1 | 8
Cc1c(NC(=O)NC(=O)c2ccc(F)cc2)c(=O)n(-c2ccccc2)n1C | -2 | . | 8 | . | -6 | -5
COCC(=O)N1CC2(C1)CN(Cc1ccccn1)[C@@H](CO)c1[nH]c3cc(OC)ccc3c12 | . | -5 | . | 6 | . | .
Cc1ccc(-n2nnnc2CNC(=O)c2ccc(Br)o2)cc1C | 1 | . | 1 | 9 | -30 | -2
CC(C)(C)c1cc[n+](C2=C([O-])c3ccccc3C(=O)/C2=N\S(=O)(=O)c2ccccc2)cc1 | . | 3 | -1 | 16 | -9 | 15
Cc1nn(-c2ccccc2)c(Cl)c1CN(C(=O)CCl)c1cccc2ccccc12 | 25 | 38 | 7 | 111* | 50 | 95*
COc1ccc(S(=O)(=O)N(C)C[C@H]2Oc3ccc(NC(=O)Nc4ccc5c(c4)OCO5)cc3CC(=O)N([C@@H](C)CO)C[C@H]2C)cc1 | . | 9 | . | 4 | . | .
O=[N+]([O-])c1ccc(N/N=C/c2sc(N3CCOCC3)nc2-c2ccccc2)c(S(=O)(=O)Nc2ccccc2Cl)c1 | 65* | . | -4 | 0 | 87* | 68*
SMILES | MITF TRPM1 inh | EWS-Fli inh | ABHD5-PLIN5 inh | PAX8 reporter | Shn3 inh set2 | Peg3 prom inh
C[C@@H]1CN([C@@H](C)CO)C(=O)c2cc(NC(=O)Nc3ccc(C(F)(F)F)cc3)ccc2O[C@H]1CN(C)C(=O)Nc1ccc(C(F)(F)F)cc1 | . | 21 | . | 92* | . | .
C[C@@H]1CCCCO[C@@H](CN(C)S(C)(=O)=O)[C@H](C)CN([C@H](C)CO)C(=O)c2cc(NC(=O)Nc3ccc(C(F)(F)F)cc3)ccc2O1 | . | -4 | . | 8 | . | .
CS(=O)(=O)c1ccc(C(=O)OCc2nnc(-c3ccc(Cl)cc3)o2)cc1[N+](=O)[O-] | 25 | . | 12 | . | 6 | 104*
NC(N)=NN=C1c2ccccc2-c2ccccc21 | 15 | -3 | -3 | 17 | -24 | -1
C=CCN1c2ccccc2[C@]23C[C@@H](C(=O)OC)N(C(=O)c4ccc(Br)cc4)C2=NC(C(=O)OC)=C(C(=O)OC)[C@H]13 | -6 | 15 | -6 | 50 | 41 | 74*
O=C(NCC1CC1)[C@@H]1[C@@H](CO)[C@@H]2Cn3c(cccc3=O)[C@H]1N2C(=O)c1cccnc1 | . | -3 | . | . | . | .
CCc1ccc(Nc2n[n+](-c3ccccc3)c(-c3c(Cl)cccc3Cl)s2)cc1 | 56 | 40 | 0 | 101* | 92* | 97*
C[C@@H]1CCCCO[C@H](CN(C)CC2CC2)[C@H](C)CN([C@@H](C)CO)C(=O)c2cc(NC(=O)Nc3ccc(C(F)(F)F)cc3)ccc2O1 | . | 76* | . | 28 | . | .
O=C(Nc1nc2ccc(F)cc2s1)c1ccc([N+](=O)[O-])o1 | . | -94 | 4 | 17 | -52 | 67*
CCCCCCN(C(=O)CCCN1C(=O)NC(c2ccc(-c3ccccc3)cc2)C(C(=O)OCc2ccccc2)=C1C)C(C)C(=O)NCCCC (stereo not given) | 6 | -1 | 1 | 99* | 22 | 1
COc1cc(SC)ccc1C(=O)Nc1ccccn1 | -9 | 14 | -2 | -56 | -57 | -167
CC(C)=CCC/C(C)=C/CNC(=O)C[C@H]1C[C@H](C(=O)N2CCCCC2)[C@@]2(C)c3[nH]c4cc(CCC(=O)N(C)C)ccc4c3CCN2C1=O | 34 | . | 1 | . | 76 | 18
COc1cc(/C=C2\CC/C(=C\c3ccc(OCCO)c(OC)c3)C2=O)ccc1OCCO | 9 | 6 | 22 | -2 | -5 | 21
COc1cc(C(=O)NC(=S)NNC(=O)c2cnccn2)cc(OC)c1OC | -1 | . | 3 | 26 | 89* | 13
O=S(=O)(c1cccc(F)c1)N1CC[C@@H]2[C@H]1c1cc(Br)ccc1N[C@@H]2CO | . | -7 | . | 4 | . | .
O=[N+]([O-])c1ccc(S(=O)(=O)CC(CN2CCCCC2)N2CCCCC2)cc1 (stereo not given) | 81* | 42 | 3 | 24 | 57 | 108*
CCCCC1(Br)C(=O)N(c2ccccc2)N(c2ccccc2)C1=O | . | -1 | -8 | 0 | 2 | 13
NC(=O)c1c(NC(=O)c2ccc([N+](=O)[O-])o2)sc2c1CCCC2 | 62* | -49 | 5 | 47 | 81 | 99*
CC(O)c1nc2ccccc2n1C/C=C/c1ccccc1 (stereo not given) | 8 | . | 0 | . | -23 | 12
